According to PubChem BioAssay (Tox21):
Unmarked numbers belong to inactive results. Records with an inconclusive call do not appear. Where a call stands in place of a potency, no number is given. The source made the active and inactive calls. Unless noted, calls follow the shape of the full dose curve.

What was measured:
[1] = Nuclear factor erythroid 2-related factor 2/antioxidant responsive element (Nrf2/ARE) small molecule agonists: qHTS cell viability counter screen in human keratinocytes (AID 1919968; active = well fitted curve in the direction sought with a large enough effect in the repeat runs; an effect the other way counts as inactive or inconclusive; also: nearly all actives have a fitted effect of over 55% in size; also: potency is read from the fitted curve at half-maximal effect)
Method in brief: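 Fluorescence read-out from CellTiter-Fluor after 1 h at 37 C. Wells held HaCaT-derived ARE-luciferase reporter cells (1,500/well) treated 23 h with DMSO-dissolved compounds. Run in the same wells as the luciferase agonist read.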

[2] = Nuclear factor erythroid 2-related factor 2/antioxidant responsive element (Nrf2/ARE) small molecule agonists: luciferase reporter gene qHTS assay in human keratinocytes (AID 1919969); also: nearly all actives have a fitted effect of over 35% in size; also: potency is read from the fitted curve at half-maximal effect
[3] = target: Gonadotropin-releasing hormone receptor (Homo sapiens) (UniProt P30968); experiment: Human gonadotropin-releasing hormone receptor (GnRHR) small molecule agonists, calcium flux assay in GnRHR-HEK293 cells (AID 1920063); also: nearly all actives have a fitted effect of over 35% in size
Method in brief: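 Calcium-dye fluorescence, Ex/Em=480/540, recorded every 1 sec over 3 min after compound addition to GnRHR-HEK293 cells. Cells had been seeded 18 hours earlier and dye-loaded for 1 hour at 37 C. Fifteen concentrations, triplicates.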

[4] = target: KiSS-1 receptor (Homo sapiens) (UniProt Q969F8); experiment: Human kisspeptin (KISS1R) small molecule agonists, calcium flux assay in KISS1R-HEK293 cells (AID 1920064; active = well fitted curve in the direction sought with a large enough effect in the repeat runs; an effect the other way counts as inactive or inconclusive)
Method in brief: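 Calcium flux read-out: kinetic fluorescence at Ex/Em=480/540, 1 s intervals over 3 min, after pin-tool compound addition to dye-loaded KISS1R-HEK293 cells. Fifteen concentrations, triplicates.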

[5] = G protein-coupled receptor (GPCR) small molecule agonists, calcium flux assay: HEK293 wild type cell line counter screen (AID 1920065)
Method in brief: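 Agonist mode; 18 h seeding at 37 C, 1 h dye load at 37 C; compounds pinned from DMSO, ATP as positive control; kinetic fluorescence 480/540 nm, 3 min, 1 s reads; 15 concentrations, triplicate.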

[6] = p53 small molecule agonists, cell-based qHTS assay: qHTS cell viability counter screen (AID 1963581); also: nearly all actives have a fitted effect of over 45% in size
Method in brief: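 Cytotoxicity read-out: ATP-based luminescence (CellTiter-Glo, 30 min RT) measured in the same wells as the p53 reporter assay, HCT-116 p53RE-bla cells, 16 h compound exposure at 37 C.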

[7] = p53 small molecule agonists, cell-based qHTS assay (AID 1963582; active = well fitted activation curve with a large enough effect in the signal ratio in the repeat runs, not every such curve was filed as active; the % refers to the signal ratio)
Method in brief: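 Fluorescence intensity read-out of a beta-lactamase reporter under a p53 response element. Cells were exposed to DMSO-dissolved compounds for 16 h at 37 C, then developed with FRET substrate for 2 h at RT.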

[8] = target: 5-hydroxytryptamine receptor 2A (Homo sapiens) (UniProt P28223); experiment: 5-hydroxytryptamine receptor 2A (HTR2A) small molecule antagonists, cell-based qHTS assay (AID 1963586); also: nearly all actives have a fitted effect of over 45% in size
Method in brief: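 CHO cells stably expressing human HTR2A were plated for 18 h at 37 C, then loaded with calcium dye for 1 h. Compounds were preincubated 5 min at room temperature before DOI (4 nM solution) was added. Kinetic fluorescence was read for 3 min.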

[9] = target: 5-hydroxytryptamine receptor 2A (Homo sapiens) (UniProt P28223); experiment: 5-hydroxytryptamine receptor 2A (HTR2A) small molecule agonists, cell-based qHTS assay (AID 1963587); also: nearly all actives have a fitted effect of over 30% in size
Method in brief: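 CHO cells stably expressing human HTR2A, plated 18 h, loaded with calcium dye 1 h at 37 C. Agonist mode: compounds added and intracellular calcium fluorescence recorded kinetically for 2 min at 1 sec intervals.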

[10] = target: Muscarinic acetylcholine receptor M1 (Homo sapiens) (UniProt P11229); experiment: Cholinergic receptor muscarinic 1 (CHRM1) small molecule antagonists, cell-based qHTS assay (AID 1963588); also: nearly all actives have a fitted effect of over 40% in size; also: potency is read from the fitted curve at half-maximal effect
Method in brief: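 Compounds were tested at 15 concentrations in three independent runs. Dye-loaded CHRM1-CHO cells were exposed 5 min at room temperature before stimulation by acetylcholine added at 50nM. Intracellular calcium was read kinetically on FDSS for 3 min.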

[11] = target: Muscarinic acetylcholine receptor M1 (Homo sapiens) (UniProt P11229); experiment: Cholinergic receptor muscarinic 1 (CHRM1) small molecule agonists, cell-based qHTS assay (AID 1963589); also: nearly all actives have a fitted effect of over 35% in size
Method in brief: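 Calcium flux read-out: kinetic fluorescence at 1 sec intervals after pin-tool compound addition to dye-loaded CHRM1-CHO cells (human M1). Agonist mode; 15 concentrations tested in triplicate independent runs.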

[12] = cAMP Responsive Elements (CRE) small molecule agonists, cell-based qHTS assay (AID 1963590)
Method in brief: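 Beta-lactamase reporter readout: LiveBLAzer B/G FRET substrate, 2 h at room temperature, added after 3 h compound treatment of CRE-bla HEK 293T cells at 37 C/5% CO2.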

[13] = cAMP Responsive Elements (CRE) small molecule antagonists, cell-based qHTS assay (AID 1963591; active = well fitted inhibition curve with a large enough effect in the signal ratio in the repeat runs, not every such curve was filed as active; the % refers to the signal ratio; also: potency is read from the fitted curve at half-maximal effect)
Method in brief: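 HEK293T CRE-bla; 18 h preincubation; compound pin-transfer; NKH477 0.25 uM final, 3 h, 37 C; LiveBLAzer FRET substrate 2 h RT.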

[14] = target: Beta-2 adrenergic receptor (Homo sapiens) (UniProt P07550); experiment: Adrenergic beta2 receptor (ADRB2) small molecule antagonists, cell-based qHTS assay (AID 1963592); also: nearly all actives have a fitted effect of over 50% in size; also: potency is read from the fitted curve at half-maximal effect
Method in brief: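 Assay format: CHO-ADRB2 cells, 18-20hr seeding at 37C/5% CO2, then compound plus 1nM isoproterenol agonist mix for 0.5hr RT. Homogeneous time-resolved fluorescence cAMP detection after 1hr, expressed as 665/615 nm ratio.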

[15] = target: D(2) dopamine receptor (Homo sapiens) (UniProt P14416); experiment: Dopamine D2 receptor (DRD2) small molecule agonists, cell-based qHTS assay (AID 1963594); also: nearly all actives have a fitted effect of over 35% in size
Method in brief: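 HEK293 cells stably expressing human DRD2, pre-treated with PDE inhibitor Ro20-1724 (0.1 mM final) and compound 10 min at room temperature, then stimulated with NKH477 (200nM […]) for 30 min. cAMP read by HTRF (665/620 nm).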

[16] = target: D(2) dopamine receptor (Homo sapiens) (UniProt P14416); experiment: Dopamine D2 receptor (DRD2) small molecule antagonists, cell-based qHTS assay (AID 1963595; active = well fitted inhibition curve with a large enough effect in the signal ratio in the repeat runs, with a control signal flat; the % refers to the signal ratio; also: potency is read from the fitted curve at half-maximal effect)
Method in brief: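 Stable D2 receptor HEK293 line, 24 h after seeding. Compound preincubated 10 min, then quinpirole (12 nM) with forskolin analogue NKH477 (200 nM), 30 min, room temperature. Detection by time-resolved FRET of cAMP.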

[17] = p53 small molecule agonists, cell-based qHTS assay with rat liver microsomes: qHTS cell viability counter screen (AID 1963580); also: nearly all actives have a fitted effect of over 45% in size
Method in brief: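 After the beta-lactamase ratio was read, CellTiter-Glo was added to the same wells and luminescence measured at 30 min; cells had been treated 16 h at 37 C with compounds, rat liver microsomes and NADPH (0.5 mg/mL final each).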

[18] = target: Beta-2 adrenergic receptor (Homo sapiens) (UniProt P07550); experiment: Adrenergic beta2 receptor (ADRB2) small molecule agonists, cell-based qHTS assay (AID 1963593);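 also: CHO cells stably overexpressing human ADRB2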
Method in brief: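 CHO cells stably over-expressing ADRB2 were plated overnight at 37C, then dosed with compounds plus a stimulation mix containing 100uM IBMX and 25uM Ro-20-1724 for 0.5hr at room temperature. cAMP was measured by HTRF competition, 1hr.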

[19] = p53 small molecule agonists, cell-based qHTS assay with rat liver microsomes (AID 1963578)
Method in brief: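 Each plate received p53RE-bla cells, then compound, then rat liver microsomes and NADPH (both 0.5 mg/mL final). Plates were held 16 h at 37 C, and beta-lactamase activity was detected with LiveBLAzer over 2 h.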

[20] = p53 small molecule agonists, cell-based qHTS assay with human liver microsomes: qHTS cell viability counter screen (AID 1963579); also: potency is read from the fitted curve at half-maximal effect; nearly all actives have a fitted effect of over 45% in size
Method in brief: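 Tox21 library compounds, delivered from DMSO stocks, were tested on p53RE-bla cells together with 0.5 mg/mL human liver microsomes and 0.5 mg/mL NADPH (final) over 16 h at 37 C; CellTiter-Glo luminescence served as the cytotoxicity measure.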

Sequence of Gonadotropin-releasing hormone receptor (Homo sapiens) (P30968 whole entry, looked up): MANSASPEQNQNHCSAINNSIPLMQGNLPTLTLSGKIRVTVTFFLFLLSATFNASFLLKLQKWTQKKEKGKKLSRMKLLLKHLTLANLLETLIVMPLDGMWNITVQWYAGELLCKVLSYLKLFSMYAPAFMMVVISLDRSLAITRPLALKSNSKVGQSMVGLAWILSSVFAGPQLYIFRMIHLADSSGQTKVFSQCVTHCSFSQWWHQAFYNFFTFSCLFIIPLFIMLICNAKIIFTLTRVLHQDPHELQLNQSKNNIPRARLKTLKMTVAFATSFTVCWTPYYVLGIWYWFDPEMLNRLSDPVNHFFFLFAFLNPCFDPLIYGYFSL
Sequence of D(2) dopamine receptor (Homo sapiens) (P14416 whole entry, looked up): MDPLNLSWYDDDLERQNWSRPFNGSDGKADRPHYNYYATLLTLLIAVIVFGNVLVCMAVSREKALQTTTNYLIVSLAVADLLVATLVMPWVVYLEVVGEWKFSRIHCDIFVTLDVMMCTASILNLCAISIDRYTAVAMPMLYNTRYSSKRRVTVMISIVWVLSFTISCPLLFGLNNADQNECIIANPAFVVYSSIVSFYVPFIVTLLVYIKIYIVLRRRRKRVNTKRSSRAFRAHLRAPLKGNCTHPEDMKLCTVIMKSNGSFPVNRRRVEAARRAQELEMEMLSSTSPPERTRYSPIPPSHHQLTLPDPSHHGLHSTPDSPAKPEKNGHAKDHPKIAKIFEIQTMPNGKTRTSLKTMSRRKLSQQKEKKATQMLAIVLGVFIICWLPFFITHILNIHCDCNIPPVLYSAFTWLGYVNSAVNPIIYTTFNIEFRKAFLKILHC
Sequence of Muscarinic acetylcholine receptor M1 (Homo sapiens) (P11229 whole entry, looked up): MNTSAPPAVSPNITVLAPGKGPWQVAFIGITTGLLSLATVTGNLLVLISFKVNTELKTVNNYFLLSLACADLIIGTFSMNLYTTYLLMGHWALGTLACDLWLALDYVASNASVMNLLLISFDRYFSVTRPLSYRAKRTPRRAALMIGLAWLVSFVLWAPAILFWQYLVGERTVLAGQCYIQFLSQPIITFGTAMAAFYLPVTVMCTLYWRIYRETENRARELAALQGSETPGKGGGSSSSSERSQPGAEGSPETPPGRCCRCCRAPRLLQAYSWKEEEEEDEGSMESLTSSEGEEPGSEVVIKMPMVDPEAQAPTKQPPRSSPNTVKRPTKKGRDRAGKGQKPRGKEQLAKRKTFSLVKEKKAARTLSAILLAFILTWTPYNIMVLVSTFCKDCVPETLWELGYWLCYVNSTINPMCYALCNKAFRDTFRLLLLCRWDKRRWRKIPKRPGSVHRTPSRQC
Sequence of Beta-2 adrenergic receptor (Homo sapiens) (P07550 whole entry, looked up): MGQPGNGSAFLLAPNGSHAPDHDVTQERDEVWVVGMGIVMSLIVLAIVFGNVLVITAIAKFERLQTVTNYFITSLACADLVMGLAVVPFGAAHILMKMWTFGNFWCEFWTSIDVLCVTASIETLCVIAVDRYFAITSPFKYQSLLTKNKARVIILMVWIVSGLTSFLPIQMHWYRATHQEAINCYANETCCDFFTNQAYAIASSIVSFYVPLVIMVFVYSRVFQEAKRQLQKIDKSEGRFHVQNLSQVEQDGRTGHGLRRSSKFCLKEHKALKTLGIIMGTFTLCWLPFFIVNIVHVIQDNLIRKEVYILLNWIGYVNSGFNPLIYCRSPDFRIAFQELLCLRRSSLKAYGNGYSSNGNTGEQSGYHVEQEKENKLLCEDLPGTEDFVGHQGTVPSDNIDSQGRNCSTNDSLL
Sequence of KiSS-1 receptor (Homo sapiens) (Q969F8 whole entry, looked up): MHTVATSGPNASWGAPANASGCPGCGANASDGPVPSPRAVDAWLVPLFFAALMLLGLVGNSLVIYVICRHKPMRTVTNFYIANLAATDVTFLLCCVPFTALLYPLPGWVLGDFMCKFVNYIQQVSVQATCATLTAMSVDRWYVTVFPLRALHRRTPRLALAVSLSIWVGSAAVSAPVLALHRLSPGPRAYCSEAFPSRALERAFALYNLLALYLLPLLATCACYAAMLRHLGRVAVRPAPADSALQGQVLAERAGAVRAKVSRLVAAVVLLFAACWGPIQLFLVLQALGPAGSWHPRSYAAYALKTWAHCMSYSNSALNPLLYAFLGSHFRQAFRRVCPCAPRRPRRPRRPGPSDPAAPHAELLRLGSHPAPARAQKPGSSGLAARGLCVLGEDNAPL
Sequence of 5-hydroxytryptamine receptor 2A (Homo sapiens) (P28223 whole entry, looked up): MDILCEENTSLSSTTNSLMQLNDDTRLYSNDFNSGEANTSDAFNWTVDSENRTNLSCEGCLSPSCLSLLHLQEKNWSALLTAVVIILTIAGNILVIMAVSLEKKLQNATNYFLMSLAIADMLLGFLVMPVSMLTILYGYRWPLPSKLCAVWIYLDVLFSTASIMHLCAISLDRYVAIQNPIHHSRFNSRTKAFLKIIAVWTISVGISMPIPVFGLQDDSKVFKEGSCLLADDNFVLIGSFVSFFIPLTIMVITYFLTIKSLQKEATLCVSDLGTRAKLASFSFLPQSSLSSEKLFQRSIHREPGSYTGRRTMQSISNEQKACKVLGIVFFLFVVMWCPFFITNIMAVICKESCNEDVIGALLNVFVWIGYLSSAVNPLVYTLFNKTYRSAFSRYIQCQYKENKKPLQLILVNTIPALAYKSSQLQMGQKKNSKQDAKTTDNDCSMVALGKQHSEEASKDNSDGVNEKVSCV

SMILES	Potency [1]	Potency [2]	Potency [3]	Potency [4]	Potency [5]	Potency [6]	Potency [7]	Potency [8]	Potency [9]	Potency [10]	Potency [11]	Potency [12]	Potency [13]	Potency [14]	Potency [15]	Potency [16]	Potency [17]	Potency [18]	Potency [19]	Potency [20]
CCOc1ccc2nc(N)sc2c1	inactive	inactive	inactive	inactive	inactive	inactive	inactive	inactive	inactive	inactive	inactive	inactive	inactive	inactive	inactive	inactive	–	–	–	–
CCC(C)OC(C)CC (stereo not drawn)	inactive	inactive	inactive	inactive	inactive	inactive	–	–	inactive	inactive	inactive	inactive	inactive	inactive	inactive	–	inactive	inactive	–	–
O=C(CCCN1CC=C(n2c(=O)[nH]c3ccccc32)CC1)c1ccc(F)cc1	inactive	inactive	inactive	inactive	inactive	–	–	–	–	–	–	–	–	–	inactive	0.0211 µM (active)	–	–	–	–
CCOC(C)OCC	inactive	inactive	inactive	inactive	inactive	–	–	inactive	inactive	–	inactive	inactive	inactive	inactive	inactive	–	inactive	inactive	–	–
Cc1ncc([C@@H](CCCCCCc2ccc3c(n2)NCCC3)CC(=O)O)cn1	inactive	inactive	inactive	inactive	inactive	–	–	inactive	inactive	inactive	inactive	inactive	0.545 µM (active)	inactive	inactive	inactive	inactive	inactive	–	–
O=S(=O)(O)c1cc(O)ccc1O	inactive	inactive	inactive	inactive	inactive	–	–	inactive	inactive	inactive	inactive	inactive	inactive	inactive	inactive	inactive	–	inactive	–	–
O=C(O)CCc1nc(-c2ccccc2)c(-c2ccccc2)o1	inactive	inactive	inactive	inactive	inactive	–	–	–	–	–	–	–	–	inactive	inactive	inactive	–	inactive	–	–
CCCCNc1ccc(C(=O)OCCOCCOCCOCCOCCOCCOCCOCCOCCOC)cc1	inactive	inactive	inactive	inactive	inactive	–	–	–	inactive	inactive	inactive	inactive	inactive	inactive	inactive	inactive	inactive	inactive	–	–
CC(C)N(c1ccccc1)C(C)C	inactive	inactive	inactive	inactive	inactive	–	–	inactive	inactive	inactive	inactive	inactive	inactive	inactive	inactive	–	inactive	–	–	–
CCCNCCC	inactive	inactive	inactive	inactive	inactive	inactive	–	inactive	inactive	–	inactive	inactive	inactive	inactive	–	inactive	inactive	–	–	–
Cc1[nH]nc2c1N=C(c1ccccc1Cl)c1cc([N+](=O)[O-])ccc1N2	24.3 µM (active)	54.5 µM (active)	inactive	inactive	inactive	–	–	inactive	inactive	inactive	inactive	–	inactive	21.7 µM (active)	inactive	–	–	–	–	–
CC1=C(Br)C(=O)C(Br)=C/C1=C(/c1ccccc1S(=O)(=O)O)c1cc(Br)c(O)c(Br)c1C	18.6 µM (active)	inactive	inactive	inactive	inactive	inactive	–	inactive	inactive	inactive	inactive	–	inactive	–	–	–	–	–	–	–
COc1ccc(/C=C/C(=O)c2ccc(OC)cc2OC)cc1	inactive	29.8 µM (active)	inactive	inactive	inactive	inactive	–	inactive	inactive	–	inactive	–	–	inactive	inactive	inactive	–	–	–	–
OCc1c[nH]c2ccccc12	inactive	61.1 µM (active)	inactive	inactive	inactive	–	–	inactive	–	inactive	–	–	–	–	–	inactive	inactive	–	–	–
O=C(Nc1cccc(C(F)(F)F)c1)c1cc(Br)cc(Br)c1O	7.7 µM (active)	9.69 µM (active)	inactive	inactive	–	–	–	inactive	inactive	inactive	–	–	–	–	inactive	inactive	–	–	inactive	9.13 µM (active)
CC(C)(Cc1c[nH]c2ccccc12)NCC(O)COc1ccccc1C#N (stereo not drawn)	inactive	inactive	inactive	inactive	inactive	inactive	–	–	inactive	inactive	inactive	inactive	inactive	0.0067 µM (active)	inactive	inactive	inactive	–	–	–
C[C@H]1[C@H]2CC[C@H]3[C@@H]4CC=C5C[C@@H](N(C)C)CC[C@]5(C)[C@H]4CC[C@]23CN1C	inactive	inactive	inactive	inactive	inactive	–	–	inactive	inactive	0.729 µM (active)	inactive	inactive	inactive	inactive	inactive	inactive	inactive	inactive	–	–
CN1CCC(=C2c3ccccc3Sc3ccccc32)CC1	inactive	inactive	inactive	inactive	inactive	inactive	–	–	inactive	–	–	inactive	inactive	–	inactive	0.75 µM (active)	inactive	–	–	–
CCOC(=O)OC(C)OC(=O)[C@@H]1N2C(=O)[C@@H](NC(=O)[C@H](N)c3ccccc3)[C@H]2SC1(C)C (stereo partly drawn)	inactive	inactive	inactive	inactive	inactive	inactive	–	–	inactive	inactive	inactive	inactive	inactive	inactive	inactive	inactive	inactive	–	–	–
